Many of the other results were omitted from the sample, so hits are more common in it than they were.
HT1080 IDH1KD tx: kills HT-1080 cells with IDH1 knockdown. hit rate 2% among 360,000. AID 686971. HT-1080 IDH1 knockdown viability, ATP luminescence, 48 h. Potency, µM (titrated, usually from 46.1 µM), for the others: at the highest dose activity, negative = toxicity, actives largely listed as cytotoxic;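 note: potency is the fitted concentration of half-maximal effect; 0% = DMSO wells and -100% = cell-free medium wells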
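Luminescent ATP read-out (CellTiter-Glo, 10 min at room temperature) after 48 h compound exposure at 37 °C gave viability of IDH1-knockdown HT-1080 cells. Activity was normalised to DMSO and cell-free wells, then fitted as concentration-response curves.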
DT40 TDP1 CPT: growth inhibition of DT40 Tdp1-/-;hTDP1 cells with camptothecin (screen for TDP1 inhibitors); chicken DT40 Tdp1-/-;hTDP1 cells + 20 nM CPT, ATP luminescence, 48 h; Potency, µM (series often up to 46.2 µM), inactives show top-dose activity change, negative = growth inhibition, hits mostly inhibitors; hit rate 12% among 420,000; note: potency is the fitted concentration of half-maximal effect; nearly all actives have a fitted effect of over 55% in size
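Chicken DT40 Tdp1-/- cells stably complemented with human TDP1 were seeded at 400 cells/well in medium containing 20 nM camptothecin, exposed to pin-transferred compounds, and grown at 37 °C for at least 48 hr. Viability was read as ATP luminescence.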
HT1080-NT tox: kills 2HG-producing HT-1080-NT fibrosarcoma cells | AID 686970 | HT-1080-NT fibrosarcoma viability, CellTiter-Glo ATP luminescence, 48 h | Potency, µM (doses to about 46.1 µM), for inactives: top-dose activity, negative = less viability, usual class: cytotoxic | hit rate 1.6% among 360,000;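 note: NT is the 2HG producing partner of a matched IDH1 knockdown line; potency is the fitted concentration of half-maximal effect; 0% = DMSO-treated cells and -100% = media-only wells without cells; nearly all actives have a fitted effect of over 55% in size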
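Compounds were tested in concentration-response format on HT-1080-NT cells for 48 hours at 37 degrees C. Cell viability came from CellTiter-Glo luminescence; curves were classified by r2, response magnitude and activity.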
ALOX12 inh: inhibitors of human 12S-lipoxygenase ALOX12; P18054; purified 12hLO, xylenol orange hydroperoxide absorbance; Potency, µM (top dose mostly 108 µM), without a hit: top-dose activity change, negative = inhibition, hits mostly inhibitors; hit rate 1.1% among 580,000; AID 1671190; note: potency is the fitted concentration of half-maximal effect
Target sequence (P18054 whole entry, looked up): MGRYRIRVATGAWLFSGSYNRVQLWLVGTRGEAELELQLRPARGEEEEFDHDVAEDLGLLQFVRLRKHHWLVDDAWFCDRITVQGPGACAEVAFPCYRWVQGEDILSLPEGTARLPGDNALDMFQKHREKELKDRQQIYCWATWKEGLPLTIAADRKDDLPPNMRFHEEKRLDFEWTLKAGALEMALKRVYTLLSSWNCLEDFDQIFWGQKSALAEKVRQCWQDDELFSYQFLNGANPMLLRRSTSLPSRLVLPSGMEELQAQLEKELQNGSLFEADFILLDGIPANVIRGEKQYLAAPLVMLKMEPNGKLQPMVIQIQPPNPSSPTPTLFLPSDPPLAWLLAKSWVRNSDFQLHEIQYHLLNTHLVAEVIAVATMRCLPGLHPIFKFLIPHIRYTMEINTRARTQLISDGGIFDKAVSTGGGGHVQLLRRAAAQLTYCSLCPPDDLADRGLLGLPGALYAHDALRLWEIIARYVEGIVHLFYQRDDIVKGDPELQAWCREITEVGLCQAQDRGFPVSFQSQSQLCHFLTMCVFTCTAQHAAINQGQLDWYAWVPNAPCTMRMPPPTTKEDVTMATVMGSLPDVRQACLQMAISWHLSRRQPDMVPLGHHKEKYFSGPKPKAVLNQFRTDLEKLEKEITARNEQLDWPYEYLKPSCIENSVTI
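Purified human 12hLO at 150 nM in 25 mM Hepes, 0.01% Triton X-100, pH 7.0, preincubated 15 min at room temperature with compound. Reaction started with 40 uM arachidonic acid, 30 min at room temperature. Hydroperoxide measured by Fe-xylenol orange, 573/405 nm absorbance ratio.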
DT40 TDP1 no CPT: qHTS for Inhibitors of human tyrosyl-DNA phosphodiesterase 1 (TDP1): qHTS in cells in absence of CPT; Potency, µM (titrated, usually from 46.2 µM), for inactives: at the top dose activity change, negative = growth inhibition, usual class: inhibitors; AID 686978, 2013; DT40 Tdp1-/- hTDP1 cells, no CPT, ATP luminescence, 48 h; hit rate 15% among 420,000; note: potency is the fitted concentration of half-maximal effect; nearly all actives have a fitted effect of over 55% in size
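Camptothecin absent (DMSO only). Human TDP1-complemented DT40 knockout cells, 400 cells/well, 37 °C for minimum 48 hr; ATP measured via CellTiter-Glo, 30 min dark incubation, luminescence.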
IL1B secr inh: inhibitors of inflammasome signaling (IL-1 beta secretion). THP-1 LPS/ATP IL-1B secretion, AlphaLISA, 16 h; hits give low values. activity change, % at 57.5 µM. hit rate 4.7% among 360,000. AID 743279; in the data active = activity change below about -50%; inconclusive = mostly about -30% to -49%
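THP-1 cells pretreated 1 hr with compounds (up to 57.5 uM final), then stimulated with LPS (250 ng/mL final) plus ATP (1.25 mM final); secreted IL-1B measured by AlphaLISA after 16 hr, decreased signal indicating inhibition.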
Numbers without * were called inactive; i = inactive; ? = inconclusive; nt = no result shown; [ ] = remark or other dose. Unless noted, calls come from the whole dose curve; as a rule, active = well fitted curve in the direction sought with a large enough effect; inconclusive = small, poorly fitted or top-dose-only effect, or another doubt; inactive = no such curve, though single readings can be large; an effect the other way counts as inactive or inconclusive. Unless noted, % is set by controls: 0 for no effect and ±100 for the full control effect.

SMILES	HT1080 IDH1KD tx	DT40 TDP1 CPT	HT1080-NT tox	ALOX12 inh	DT40 TDP1 no CPT	IL1B secr inh
COc1ccc(N2C(=O)/C(=C/c3ccc([N+](=O)[O-])cc3)N=C2C)cc1	-5%	-16%	2%	-4%	?	15
O=C(NCc1cccnc1)Nc1ccc(Cl)cc1Cl	1%	-5%	5%	?	5%	-4
CCc1ccc(-c2cc(C)no2)cc1S(=O)(=O)NCc1ccc(OC)cc1	nt	0.92µM*	nt	?	1µM*	nt
N#Cc1cccc(N=c2ssnc2Cl)c1	16%	3.3µM*	2%	?	6.5µM*	-9
COc1ccc(CCNC(=O)CN(c2ccc(Br)c(C)c2)S(C)(=O)=O)cc1OC	nt	nt	nt	-6%	nt	nt
COc1ccccc1-n1cnc2cc(NCc3cccs3)ccc21	2.1µM*	0.73µM*	3.7µM*	-16%	0.92µM*	-8
COc1ccc(/C=C/C(=O)Nc2cc(C(F)(F)F)ccc2Cl)cc1OC	6%	29µM*	4%	-22%	?	?
COc1cccc(NC(=O)CSc2nnc(-c3ccc(C)cc3)c(=O)[nH]2)c1	nt	nt	nt	29%	nt	nt
Cc1cccc2nc(CNC(=O)CN3Cc4cc(Cl)ccc4OC(C)C3)cn12 (stereo not drawn)	nt	4.1µM*	nt	8%	5.8µM*	nt
CCOc1c(Br)cc(C2NC(=O)CCC2[N+](=O)[O-])cc1OC (stereo not drawn)	19%	0%	4%	7%	-15%	-2
COc1ccc(CN2CCC(C(=O)Nc3ccc(Oc4cccnc4)cc3)CC2)cc1	-13%	?	-1%	-7%	-11%	i
Cc1nc(NC(=O)C(C)(C)C)ccc1I	nt	nt	nt	9%	nt	nt
c1ccc2c(c1)Nc1nccnc1S2	11%	?	0%	?	-25%	9
CN1CC2(CCN(C(=O)c3cccnc3N(C)C3CCCCC3)CC2)OC1=O	nt	nt	nt	7%	nt	nt
O=C(CSc1nccn1-c1cccc(Cl)c1)NC1CCCC1	16%	-23%	10%	105%	21µM*	-1
O=C(Nc1ccc(N2CCCC2)c(Cl)c1)c1ccccc1F	-5%	-27%	-6%	-1%	?	-50*
COc1cccc(C(=O)Oc2ccc(C(=O)COC(=O)c3ccco3)cc2)c1	nt	nt	nt	-11%	nt	nt
C=CCn1cc2c3c(cccc31)[C@H](CC(C)C)N[C@H](C(=O)NC1CCC1)C2	nt	nt	nt	22%[176 µM]	nt	nt
Cc1ccc(CCNS(=O)(=O)c2ccc3c(c2)NC(=O)CCS3)cc1	-10%	?	3%	-5%	?	11
N/C(=N\N=C\c1ccnc2ccccc12)SC1CC(=O)N(c2ccc(Br)cc2)C1=O (stereo not drawn)	-1%	?	-13%	1%	15µM*	0
S=c1[nH]nc(-c2n[nH]c3c2CCC3)n1/N=C/C=C/c1ccco1	-2%	-10%	0%	?	-25%	12
COc1ccc(F)cc1S(=O)(=O)N1CCC2(CC1)OCCN2S(=O)(=O)c1ccccc1	1%	?	-3%	-9%	-69%	-4
COc1ccc(OCCn2cnc3ccccc32)cc1	1%	-6%	7%	0%	?	-1
Cc1ccccc1-c1nn2c(=O)cc(CN3CCN(C(=O)c4ccc(C(C)(C)C)cc4)CC3)nc2s1	nt	8.2µM*	nt	0%	7.3µM*	nt
CS(=O)(=O)c1ccc(C(=O)Nc2c(Cl)cc(NC(=O)c3cnccn3)cc2Cl)cc1	nt	nt	nt	-3%	nt	nt
SMILES	HT1080 IDH1KD tx	DT40 TDP1 CPT	HT1080-NT tox	ALOX12 inh	DT40 TDP1 no CPT	IL1B secr inh
COc1ccc(Nc2nnc(-c3ccc(C)cc3)c3ccccc23)cc1C(=O)N1CCCCC1	?	?	?	-29%	?	-74*
COc1cccc(NC(=O)C(=O)c2cn(CC(=O)N3CCCC3)c3ccccc23)c1	-12%	?	-9%	2%	?	?
CNC(=S)N/N=C/c1c2ccccc2c(Cl)c2ccccc12	-13%	5.8µM*	-10%	?	5.8µM*	12
CNC(=O)C(C)S(=O)(=O)Cc1cc(Cl)c2c(c1)OCO2 (stereo not drawn)	nt	nt	nt	5%	nt	nt
CC(C)(C)c1ccc(NC(=O)c2cc(C3CCCN(S(=O)(=O)c4cccc5cccnc45)C3)on2)cc1 (stereo not drawn)	?	23µM*	-21%	20%	12µM*	39
O=C(/C=C\c1ccco1)Nc1cc([N+](=O)[O-])ccc1F	?	2.1µM*	1.5µM*	?	1.6µM*	22
FC(F)(F)c1cc(Cc2nc3ccccc3n2C(CCc2ccccc2)c2nc3ccccc3[nH]2)cc(C(F)(F)F)c1 (stereo not drawn)	?	7.3µM*	21µM*	-7%	7.3µM*	5
CCOC(=O)Cn1c(=O)c2c(nc(N3CCOCC3)n2C)n(C)c1=O	14%	-4%	7%	8%	-13%	5
COc1ccc(CCNC(=O)c2c(O)nc3c(C)cccn3c2=O)cc1OC	nt	23µM*	nt	-17%	?	nt
O=C(NCc1nnc2ccc(-c3ccccc3)nn12)c1ccc[nH]c1=O	nt	nt	nt	9%	nt	nt
CCOc1ccc(C(C(=O)NC2CCCC2)N(C(=O)c2snc(C(N)=O)c2N)c2cccc(O)c2)cc1 (stereo not drawn)	-8%	?	-12%	-11%	16µM*	-6
COC(=O)/C=C/c1ccc2c(c1)S(=O)(=O)N(Cc1ccc(OC)cc1)[C@H]2CC(=O)OC	-2%	?	0%	-21%	?	-10
CCN1/C(=C/c2ccc3cc(C)ccc3[n+]2CC)Sc2ccc3sccc3c21	0.92µM*	0.92µM*	?	nt	0.58µM*	33
Brc1ccc(-c2nc3ccccc3s2)s1	-11%	-13%	-3%	0%	-29%	0
C/C(=N\NC(=O)c1ccccc1-n1cccc1)c1ccccn1	?	2.1µM*	?	2%	1.8µM*	112
COc1cccc(Oc2ccc(N/C=C/C(=O)c3ccc(Cl)cc3)cc2)c1	nt	nt	nt	-15%	nt	nt
COc1cc(CNC(=O)c2nccnc2N)ccc1OCc1ccncc1	nt	nt	nt	-45%	nt	nt
Cc1noc(C)c1-c1cc2c(cc(C)n2CCN(C)C)c(-c2ccccc2O)n1	nt	nt	nt	79µM*	nt	nt
COc1ccc(CC(=O)N2CCOC[C@H](Oc3ccc(OC)cc3)C2)cc1	nt	nt	nt	43%[176 µM]	nt	nt
COc1ccc(CCNC(=O)c2cc(-c3ccco3)nc3ccccc23)cc1	4%	?	4%	?	?	-13
Nc1nc(Nc2ccc(Cl)cc2)nc2ccccc12	-14%	7.3µM*	-11%	-41%	5.8µM*	-119*
CCn1cc(CN2CCCC(C(=O)c3ccc(-c4ccccc4)c(F)c3)C2)cn1 (stereo not drawn)	21µM*	18µM*	?	?	23µM*	-81*

Bioassay records as filed in PubChem.
